Measured values from PubChem BioAssay (NCI).
About 79,000 compounds went through this panel and 15% of them were active in at least one assay; those are over-represented in the sample as a whole. A number with no mark means an inactive call. Calls of active or inactive are those of the source. Rule as the data show it: active = growth inhibition above about 70%; inactive = the rest.

What was measured:
[1] = NCI Yeast Anticancer Drug Screen. Data for the rad50 strain (AID 155);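 also: 0% = growth of vehicle-only cultures of the same strain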; settings: S. cerevisiae rad50 strain growth inhibition, hits give high values
Procedure, shortened: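 Relative growth inhibition (compound vs vehicle) was measured in yeast with a defined repair-gene alteration.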

[2] = NCI Yeast Anticancer Drug Screen. Data for the mec2-1 strain (AID 157); settings: S. cerevisiae mec2-1 strain, hits give high values
Procedure, shortened: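 Each compound was tested on mec2-1 yeast, a strain altered in DNA damage repair or cell cycle control. Growth inhibition is reported relative to vehicle.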

[3] = NCI Yeast Anticancer Drug Screen. Data for the sgs1 mgt1 strain (AID 161);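 also: 0% = growth of cultures given vehicle only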; settings: S. cerevisiae sgs1 mgt1 strain, hits give high values
Procedure, shortened: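 Read-out: growth inhibition vs vehicle controls. Cells: mutant yeast strain deficient in DNA damage repair.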

[4] = NCI Yeast Anticancer Drug Screen. Data for the cln2 rad14 strain (AID 165);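 also: 0% = growth equal to vehicle treated cultures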; settings: S. cerevisiae cln2 rad14 strain, hits give high values
Procedure, shortened: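 Test compounds were added to cln2 rad14 yeast cultures; inhibition of growth was then determined by comparison with vehicle treatment.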

[5] = NCI Yeast Anticancer Drug Screen. Data for the bub3 strain (AID 167); settings: S. cerevisiae bub3 mutant strain, hits give high values
Procedure, shortened: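 Screening used yeast with an engineered genetic alteration affecting cell cycle control. Compound-exposed cultures were compared with vehicle cultures, and reduced growth was taken as inhibition.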

[6] = NCI Yeast Anticancer Drug Screen. Data for the mlh1 rad18 strain (AID 175); settings: S. cerevisiae mlh1 rad18 strain growth inhibition, hits give high values
Procedure, shortened: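 Inhibition values reflect reduced growth of mutant yeast versus vehicle-treated controls following compound exposure; the mutations affect DNA damage repair.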

[7] = at 5.0 µM (retest, dose inferred, filed as 0.5)
[8] = at 50.0 µM (retest, dose inferred, filed as 5.0)

Structure (SMILES)	growth inhibition [1, 7]	growth inhibition [1, 8]	growth inhibition ([1]; at 50.0 µM)	growth inhibition [2, 7]	growth inhibition [2, 8]	growth inhibition ([2]; at 50.0 µM)	growth inhibition [3, 7]	growth inhibition [3, 8]	growth inhibition ([3]; at 50.0 µM)	growth inhibition [4, 7]	growth inhibition [4, 8]	growth inhibition ([4]; at 50.0 µM)	growth inhibition [5, 7]	growth inhibition [5, 8]	growth inhibition ([5]; at 50.0 µM)	growth inhibition [6, 7]	growth inhibition [6, 8]	growth inhibition ([6]; at 50.0 µM)
NNC(=S)N/N=C(/C(=O)Nc1ccc(Cl)c(Cl)c1)C(C1OC(=O)c2ccccc21)[N+](=O)[O-] (stereo not given)	27%	44%	26.6%	20%	39%	4.45%	9%	59%	34.4%	31%	48%	23.4%	28%	62%	32.5%	20%	44%	29.8%
Cc1ccc2c(c1)C1(SC(C)C(=O)N1c1ccc(Cl)cc1)C(=O)N2CN1CCOCC1 (stereo not given)	5%	98% (active)	18.6%	-4%	97% (active)	5.5%	-3%	95% (active)	0.4%	-4%	92% (active)	-17.3%	11%	97% (active)	16%	11%	98% (active)	29.9%
Cc1ccc(OC/C=C/c2ccc(Cl)cc2)cc1	-2%	75% (active)	77.2% (active)	0%	88% (active)	53.1%	16%	91% (active)	85.2% (active)	-2%	84% (active)	65%	2%	86% (active)	67.4%	5%	90% (active)	85.2% (active)
COc1ccccc1C(C)c1ccc2ccccc2c1C(=O)O (stereo not given)	11%	91% (active)	94.6% (active)	2%	93% (active)	94% (active)	1%	90% (active)	95% (active)	7%	93% (active)	96.1% (active)	-6%	87% (active)	93.4% (active)	2%	94% (active)	96% (active)
CCc1cc(CC)c(-c2ccco2)c(COC(=O)NC)c1	-1%	68%	95.4% (active)	-3%	64%	94.2% (active)	-4%	78% (active)	94.3% (active)	-7%	25%	77.4% (active)	-8%	72% (active)	96% (active)	-1%	86% (active)	96.3% (active)
Cc1c(O)ccc(C(=O)CCl)c1O	-147%	38%	58.8%	-44%	5%	61.6%	-53%	42%	60.4%	-55%	-11%	12.9%	-69%	-3%	41.4%	-111%	33%	68.3%
Cc1cc2c(cc1C)[n+]([O-])c(-c1c(Cl)cccc1Cl)c(N)[n+]2[O-]	13%	88% (active)	82.5% (active)	27%	98% (active)	45.2%	40%	100% (active)	79.4% (active)	18%	77% (active)	69%	56%	99% (active)	93.5% (active)	45%	98% (active)	93.7% (active)
CC(C)NC(=O)OCCN=C1c2ccccc2CCc2ccccc21	-17%	95% (active)	76.4% (active)	-32%	96% (active)	78.8% (active)	-46%	89% (active)	77.5% (active)	-26%	60%	61.5%	-62%	97% (active)	81.5% (active)	-11%	95% (active)	68.8%
Cc1cc(NC(=S)SCc2ccc3c(c2)OCO3)ccc1Br	38%	98% (active)	89.7% (active)	28%	98% (active)	91.6% (active)	54%	98% (active)	91.2% (active)	40%	99% (active)	87.2% (active)	49%	98% (active)	91.2% (active)	34%	98% (active)	89.7% (active)
Cc1ccc(N2CC3CC4(C)C=CC3(C2)O4)cc1 (stereo not given)	6%	8%	76% (active)	-9%	1%	49.7%	10%	22%	79.8% (active)	-22%	10%	-6.65%	13%	-3%	89.5% (active)	30%	-1%	50.8%
COc1ccc(C(=O)CC(=O)c2ccccc2)cc1	1%	99% (active)	-6.2%	-1%	99% (active)	17.8%	2%	99% (active)	20.4%	-15%	99% (active)	-17.3%	24%	99% (active)	80% (active)	0%	99% (active)	14.1%
[N-]=[N+]=Nc1c(-c2ccccc2)c(=O)n(-c2ccccc2)c2ccccc12	-19%	93% (active)	88% (active)	-20%	94% (active)	92.8% (active)	-10%	95% (active)	90% (active)	12%	95% (active)	90% (active)	-2%	94% (active)	90% (active)	-13%	96% (active)	86.4% (active)
Cc1ccc(S(=O)(=O)S/C(=N\c2ccccn2)Nc2ccccn2)cc1	75% (active)	21%	38.9%	72% (active)	32%	39.9%	90% (active)	5%	58.6%	14%	16%	3%	95% (active)	11%	14%	85% (active)	29%	52.1%
COC1=C2C[C@@H](C)C[C@@H](OC)[C@@H](O)[C@H](C)/C=C(\C)[C@@H](OC(N)=O)[C@H](OC)/C=C\C=C(/C)C(=O)NC(=CC1=O)C2=O	61%	88% (active)	85.8% (active)	81% (active)	91% (active)	89.7% (active)	86% (active)	92% (active)	91.5% (active)	56%	85% (active)	84.8% (active)	84% (active)	88% (active)	89.7% (active)	69%	85% (active)	90% (active)
NC(N)=N/N=C(\c1ccc(F)cc1)c1ccc(C(F)(F)F)cc1	5%	99% (active)	72.6% (active)	-3%	96% (active)	30.2%	-2%	99% (active)	80.5% (active)	-4%	93% (active)	-12.7%	-1%	99% (active)	83.7% (active)	0%	99% (active)	85.8% (active)
N#CCCN(CCC#N)c1ccc(C(Sc2ccccc2)C(NC(=O)c2cc([N+](=O)[O-])ccc2Cl)C(=O)Sc2ccccc2)cc1 (stereo not given)	29%	74% (active)	75.7% (active)	25%	93% (active)	58.8%	30%	85% (active)	51.3%	16%	37%	51.6%	22%	91% (active)	74.7% (active)	47%	85% (active)	73.3% (active)
NCc1ccccc1-c1c2nc(c(-c3ccccc3CN)c3ccc([nH]3)c(-c3ccccc3CN)c3nc(c(-c4ccccc4CN)c4ccc1[nH]4)C=C3)C=C2	41%	84% (active)	79% (active)	34%	83% (active)	83% (active)	37%	82% (active)	86.2% (active)	32%	66%	78.8% (active)	37%	90% (active)	79.7% (active)	54%	84% (active)	76.2% (active)
COc1ccc(C2c3cc4c(cc3OC(O)C2C)OCO4)c(OC)c1 (stereo not given)	-2%	96% (active)	85.6% (active)	1%	95% (active)	58.5%	5%	95% (active)	83.8% (active)	-8%	89% (active)	68.9%	-4%	88% (active)	68.8%	-5%	97% (active)	87.5% (active)
Cc1ccc(NC(=O)CSC(N)=O)cc1C	4%	22%	81.5% (active)	1%	40%	70.1% (active)	1%	30%	87.3% (active)	1%	9%	58.5%	5%	69%	86.2% (active)	8%	20%	72% (active)
CC1=C(C2CO2)C(=O)C(C)=C(C2CO2)C1=O (stereo not given)	68%	100% (active)	99.6% (active)	40%	100% (active)	99.5% (active)	43%	99% (active)	99.5% (active)	59%	99% (active)	99.5% (active)	43%	99% (active)	98.2% (active)	60%	99% (active)	99.5% (active)
COc1ccccc1/C=C/c1ccnc2ccccc12	31%	97% (active)	72.7% (active)	15%	97% (active)	90.2% (active)	24%	98% (active)	88% (active)	13%	84% (active)	65.1%	24%	97% (active)	84.8% (active)	24%	96% (active)	91.7% (active)
O=C(c1ccccc1)c1cccc2ccccc12	5%	29%	56.2%	-5%	-2%	43%	-2%	30%	52.2%	-2%	-24%	-14.3%	16%	27%	49.7%	-1%	14%	88.2% (active)
CC(=O)O[C@@H]1CO[C@H]2O[C@H]3[C@@H](C(C=O)=C[C@H](O)[C@@H]4C5=C(C(C)C)CC[C@]5(C)CC[C@@]34C)[C@@]2(O)C1=O	99% (active)	99% (active)	92.1% (active)	99% (active)	100% (active)	92.8% (active)	97% (active)	100% (active)	92.7% (active)	94% (active)	98% (active)	91% (active)	97% (active)	99% (active)	91.3% (active)	98% (active)	99% (active)	91.7% (active)
CC(C)(C)CC(=O)O	8%	9%	5.05%	5%	3%	18.1%	-5%	2%	29.1%	-2%	-4%	27.1%	2%	13%	26.9%	7%	8%	-2.2%
C[C@H]1CC[C@@H]2[C@@H](C)[C@H]3[C@H](C[C@H]4[C@@H]5CC=C6C[C@@H](O)CC[C@]6(C)[C@H]5C[C@H](O)[C@]34C)N2C1	-6%	8%	-17.8%	19%	-7%	-45.2%	-3%	0%	-7.65%	16%	-2%	38.9%	1%	-6%	-47.1%	1%	7%	3%
